Holding throughout (test): PBM binding z-score (relative to random genomic background probes); higher = stronger binding; sequences stand for … in GC…GCGATTGACAGCGTAGAATGAAGG
The subject of experiment [1] is FXR:RXRa (NR concentration 270 nM, RXRa partner concentration 90 nM). In a few lines:
(§1)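 Custom Agilent 4×180K protein-binding microarrays carried double-stranded probes. Their 34-nt variable regions held direct-repeat seeds, single-nucleotide variants, half-site ablations and random human genomic background sequences. Arrays were incubated 1 h with ligand-free nuclear receptor dimers in PBS pH 7.4, 2% milk, 0.02% Triton X-100, 1 mM DTT, 0.2 mg/mL BSA and 0.4 mg/ml salmon testes DNA. Antibodies against each partner (one per run) detected binding, and scanned fluorescence was regression-normalized. Binding z-scores use random background probes as reference.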

For experiment [2], the system named is LXRa:RXRa (NR concentration 270 nM, RXRa partner concentration 90 nM). In outline: as §1
The subject of experiment [3] is LXRa homodimer (NR concentration 270 nM). In a few lines:
as §1

Experiment [4] concerns LXRb:RXRa (NR concentration 270 nM, RXRa partner concentration 90 nM). In a few lines: as §1
The subject of experiment [5] is LXRb homodimer (NR concentration 270 nM). In a few lines: as §1
The subject of experiment [6] is PPARa:RXRa (NR concentration 270 nM, RXRa partner concentration 90 nM). In outline:
as §1

Experiment [7] has as its system PPARg:RXRa (NR concentration 180 nM, RXRa partner concentration 90 nM). In outline:
as §1

The test system of experiment [8] is PPARg:RXRa 270nM:90nM, anti-RXR (NR concentration 270 nM, RXRa partner concentration 90 nM). In a few lines: as §1
Experiment [9] deals with PPARg:RXRa 30nM:10nM, anti-RXR (NR concentration 30 nM, RXRa partner concentration 10 nM). In outline:
as §1

For experiment [10], the system named is PPARg:RXRa 90nM:30nM, anti-RXR (NR concentration 90 nM, RXRa partner concentration 30 nM). In outline: as §1
The subject of experiment [11] is PPARg:RXRa DBDmut IVT, anti-RXR (DBD mutation: RXRa K156A/R161A, NR concentration 270 nM, RXRa partner concentration 90 nM). In outline: as §1
Experiment [12] relates to PPARg:RXRa IVT, anti-PPARg (NR concentration 270 nM, RXRa partner concentration 90 nM). In a few lines: as §1
The subject of experiment [13] is PPARg DBDmut:RXRa IVT, anti-PPARg (DBD mutation: PPARg1 K132A/R137A, NR concentration 270 nM, RXRa partner concentration 90 nM). In a few lines: as §1
The test system of experiment [14] is PPARg DBDmut IVT, anti-PPARg (DBD mutation: PPARg1 K132A/R137A, NR concentration 270 nM). In a few lines: as §1
The test system of experiment [15] is PPARg homodimer (NR concentration 180 nM). In a few lines: as §1
In experiment [16] the test system is PXR:RXRa (NR concentration 270 nM, RXRa partner concentration 90 nM). In outline:
as §1

Experiment [17] concerns PXR homodimer (NR concentration 270 nM). In outline: as §1
Experiment [18] deals with RARa:RXR (NR concentration 270 nM, RXRa partner concentration 90 nM). In outline:
as §1

Experiment [19] concerns RARa homodimer (NR concentration 270 nM). In a few lines:
as §1

The test system of experiment [20] is RARb:RXRa (NR concentration 270 nM, RXRa partner concentration 90 nM). In a few lines: as §1

For CGTCAAAGTTCAACTATGGTAACGTAAAGCACGC, the PBM binding z-score came to 6.59 in [1]; 6.03 in experiment [2]; 3.91 in [3]; 4.34 in [4]; 2.3 in experiment [5]; 4.97 in [6]. Further, the PBM binding z-score in experiment [7] is 4.9; in experiment [8], 5.62; in [9] it was 2.24; in [10], 4.52; in [11] it was 0.569; in experiment [12], 1.9. Also, the PBM binding z-score stood at 1.06 in experiment [13]; 1.31 in experiment [14]; 3.74 in experiment [15]; 4.94 in experiment [16]; 4.27 in experiment [17]; 4.14 in experiment [18]. For the same sequence, the results for the PBM binding z-score in experiment [19] and in experiment [20] were 2.09 and 5.33, respectively.

As to TTACCAAGGTGAGCTGAGGTCGTCGATCCAACTC, the PBM binding z-score was 1.73 in experiment [1]; 0.879 in [2]; -0.506 in experiment [3]; 0.696 in [4]; -1.82 in experiment [5]; 1.82 in experiment [6]. In addition, the PBM binding z-score in experiment [7] was 0.26; in experiment [8], 1.06; in experiment [9] it was -0.186; in experiment [10], 0.372; in experiment [11] it was 0.887; in experiment [12], 2.1. Moreover, the PBM binding z-score in experiment [13] is -0.228; in experiment [14], -0.875; in [15], -0.188; in [16], 3.92; in [17] it was 0.167; in [18], 1.43. Besides, the PBM binding z-score in experiment [19] is -0.863; in experiment [20], 1.8.

Turning to TTACCAAGGTGTAAGGTCGTTGATGCACGCCTTG, the PBM binding z-score was 0.533 in experiment [1]; 0.628 in [2]; -0.156 in [3]; 0.478 in [4]; -0.764 in experiment [5]; 2.06 in experiment [6]. In addition, the PBM binding z-score in experiment [7] was 2.4; in experiment [8], 4.03; in [9], 1.99; in experiment [10] it was 3.46; in experiment [11], -0.345; in experiment [12], 1.3. The PBM binding z-score is 0.0676 in experiment [13]; -0.033 in experiment [14]; 0.125 in experiment [15]; 1.1 in experiment [16]; 0.267 in experiment [17]; 1.38 in experiment [18]. For the same sequence, the PBM binding z-score was -0.417 in experiment [19] and 1.09 in experiment [20].

For the sequence ATATGTGGGTTAAGGGTCATTCAGGTTGGTTCGC, the PBM binding z-score in experiment [1] is 5.26; in experiment [2], 4.74; in experiment [3], 3.07; in [4], 4.91; in experiment [5] it was 2.59; in [6] it was 6.53. Besides, the PBM binding z-score in [7] is 11.6; in experiment [8], 9.82; in experiment [9], 10.4; in experiment [10], 11.3; in experiment [11] it was 7.01; in [12], 7.51. In addition, the PBM binding z-score was found to be 2.4 in experiment [13]; 2.39 in experiment [14]; 3.88 in experiment [15]; 5.53 in [16]; 3.93 in experiment [17]; 6.07 in [18]. For the same sequence, the results for the PBM binding z-score in [19] and in experiment [20] were 3.29 and 3.59, respectively.

Consider CCTTACGGGTCAAGTTTATAGCACGGGTGGTACG, for which the PBM binding z-score in [1] was 6.15; in experiment [2], 4.11; in experiment [3] it was 0.444; in experiment [4], 3.48; in [5], 0.604; in experiment [6], 5.14. Further, the PBM binding z-score in [7] was 4.2; in experiment [8], 4.22; in experiment [9], 1.91; in experiment [10], 3.06; in [11] it was 2.03; in experiment [12], 3.32. Besides, the PBM binding z-score was 1.11 in experiment [13]; -0.333 in experiment [14]; 4.02 in experiment [15]; 3.89 in experiment [16]; 0.698 in experiment [17]; 4.34 in [18]. The figures for the PBM binding z-score in experiment [19] and in experiment [20] were 1.46 and 4.19, respectively.

For CCGACTGGGGCAAGTTTACCATAACGCACAGCCA, the PBM binding z-score is -0.129 in [1]; 0.0135 in experiment [2]; 0.16 in [3]; 0.0377 in experiment [4]; -0.603 in experiment [5]; 0.536 in experiment [6]. The PBM binding z-score was 0.987 in [7]; 0.774 in experiment [8]; -0.288 in experiment [9]; 0.451 in experiment [10]; 3.19 in experiment [11]; 2.78 in experiment [12]. The PBM binding z-score in [13] was -0.473; in [14] it was -0.469; in experiment [15], 0.332; in experiment [16], -0.0221; in [17], 0.029; in experiment [18], 0.0414. The PBM binding z-score in experiment [19] stood at 0.4; in experiment [20] it was 1.02.

As to TGTGCTAGGTCAACGATGGTCAGCTAATCTGCTA, the PBM binding z-score in experiment [1] was 3.38; in experiment [2] it was 2.67; in experiment [3], -0.0277; in [4] it was 1.54; in [5] it was 0.116; in [6], 3.1. The PBM binding z-score came out at 2.68 in experiment [7]; 2.4 in experiment [8]; 0.195 in experiment [9]; 1.68 in experiment [10]; 2.94 in [11]; 4.09 in experiment [12]. In addition, the PBM binding z-score in [13] was 0.203; in experiment [14], 0.0393; in experiment [15], 1.1; in [16], 1.4; in experiment [17], -0.379; in [18], 1.85. Also, the PBM binding z-score in experiment [19] was -0.241; in experiment [20] it was 4.15.

The record behind these values is the supplement of paper PMC6555819.
